Assay outcomes (PubChem BioAssay)
BH1578 lux ind – inducers of Vibrio cholerae quorum light production without autoinducers, primary screen, BH1578 luxS cqsA deficient, single point; V. cholerae BH1578 lux reporter, luminescence, 6 h; activation, % at 18.7 µM; 350,000 compounds, 0.16% hits; AID 588436, 2011; in the data active means activation mostly above about 9.7%, no sharp cut-off
GDH-TPI counter-1 – GDH-TPI coupling enzyme inhibitors, primary screen, artefact control for M. tuberculosis FBA inhibitor project, biochemical, absorbance, full deck; GDH-TPI coupled enzyme counterscreen, NADH absorbance; inhibition, % at 4.8 µM; 360,000 compounds, 1.2% hits; AID 588335, 2011; in the data active means inhibition above about 30%;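 further: 0% = DMSO wells and 100% = wells lacking the enzyme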
FBA Mtb inh – Mtb FBA enzyme inhibitors, primary screen, biochemical, fluorescence, strain H37Rv; Fructose-bisphosphate aldolase (Mycobacterium tuberculosis (strain ATCC 25618 / H37Rv)), …; purified M. tuberculosis FBA, fluorescence read-out; inhibition, % at 1 µM; 360,000 compounds, 2.3% hits; AID 588726, 2011;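 further: 0% = vehicle and 100% = reference inhibitor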
Target sequence (P9WQA3 whole entry, looked up): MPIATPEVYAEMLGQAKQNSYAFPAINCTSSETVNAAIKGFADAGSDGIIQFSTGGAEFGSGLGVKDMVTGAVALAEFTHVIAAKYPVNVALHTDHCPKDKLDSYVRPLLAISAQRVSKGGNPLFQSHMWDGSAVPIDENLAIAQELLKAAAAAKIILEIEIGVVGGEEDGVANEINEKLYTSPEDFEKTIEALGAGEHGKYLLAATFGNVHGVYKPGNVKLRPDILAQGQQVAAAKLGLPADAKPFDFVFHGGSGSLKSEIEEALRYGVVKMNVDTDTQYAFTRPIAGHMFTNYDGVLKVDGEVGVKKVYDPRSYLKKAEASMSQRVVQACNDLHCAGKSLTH
Mtb BioA inh – M. tuberculosis BioA enzyme inhibitors, primary screen, biochemical, plate reader, single point, HTS; 7,8-diaminopelargonic acid synthase BioA (Mycobacterium tuberculosis); purified M. tuberculosis BioA enzyme; AID 602481, 2012; 360,000 compounds, 0.096% hits; inhibition, % at 9.99 µM; in the data active means inhibition above about 40%
Mtb FBA inh conf – M. tuberculosis aldolase blockers, biochemical, fluorescence, strain H37Rv, confirmation; shares compounds with FBA Mtb inh; inhibition, % at 1 µM; 5,600 compounds, 78% hits; AID 651616, 2012; purified M. tuberculosis FBA, fluorescence read-out;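 further: 0% = vehicle wells and 100% = reference inhibitor wells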
GDH-TPI counter-2 – GDH-TPI coupling enzyme inhibitors, artefact control for M. tuberculosis FBA inhibitor project, biochemical, fluorescence, high throughput; shares compounds with FBA Mtb inh; GDH-TPI coupled enzyme counterscreen; inhibition, % at 1 µM; 5,600 compounds, 81% hits; AID 652141, 2013; in the data active means inhibition above about 10%
GDH-TPI DR – GDH-TPI coupling enzyme inhibitors, dose response, artefact control for M. tuberculosis FBA inhibitor project, biochemical, fluorescence, IC50. shares compounds with FBA Mtb inh. IC50, µM. GDH-TPI coupled enzyme assay, artifact counterscreen. 170 compounds, 79% hits; call rule not given here
* marks the source's active call; other numbers are inactive results; i = inactive; nt = not tested or not shown; + = active, no number. Hits are enriched below; roughly 3% of the tested compounds scored in any of these assays. Unless noted, no stated cut-off is given here; in the data, active means inhibition above about 27%; inactive means the rest.

SMILES	BH1578 lux ind	GDH-TPI counter-1	FBA Mtb inh	Mtb BioA inh	Mtb FBA inh conf	GDH-TPI counter-2	others
CCN1CCSc2ccc(C(=O)NCc3cccc(Br)c3)cc21	0	6	40*	-1	107*	82*
COc1ccc(CNC(=O)C[C@@H]2CC[C@H](NS(=O)(=O)c3cccc(OC)c3)[C@H](CO)O2)cc1	nt	nt	nt	-2	nt	nt
CC(C)c1cc(=O)n2c(nc3ccccc32)[nH]1	i	3	45*	-1	119*	108*
Nc1nc2nc(-c3ccc(F)cc3)cc(C(F)(F)F)n2n1	i	-7	41*	-1	50*	40*
Cc1c(OCC(=O)NCCCn2ccnc2)ccc2c3c(c(=O)oc12)CCCC3	1	8	31*	4	76*	64*
CCc1cc(=O)oc2cc(C)c(CN3CCCC3)c(O)c12	i	21	-1	-1	nt	nt
COCC(=O)N(C)C[C@@H]1Oc2cc(-c3ccncc3)ccc2S(=O)(=O)N([C@@H](C)CO)C[C@@H]1C	nt	nt	nt	-1	nt	nt
Nc1nnc(/C=C/c2ccccc2Cl)s1	0	6	28*	nt	15	0	GDH-TPI DR=3.9*
CC(=O)Nc1ccc(NCCc2cccs2)cc1	nt	nt	-2	-3	nt	nt
CC1=CC2=NC(=O)CC(C)(C(=O)N(CC(=O)NC3CCCC3)Cc3ccccc3)N2C=C1 (centres undefined)	0	8	69*	0	9	4
O=C(C1CCCC1)N1CCCCN2[C@H](CO)[C@@H](c3ccc(C#CC4(O)CCCC4)cc3)[C@H]2C1	nt	nt	nt	2	nt	nt
CCOC(=O)C1CCN(c2nc3cc(OC)ccc3cc2C#N)CC1	i	4	24	3	nt	nt
COc1ccc(NC(=O)/C=C/c2ccc(S(=O)(=O)N3CCOCC3)cc2)cc1	i	5	1	1	nt	nt
C=CCOC(=O)COc1ccc2c(C)c(C)c(=O)oc2c1C	0	11	58*	0	32*	34*
Nc1cccc2nc3ccccc3cc12	i	2	75*	-1	-1	2
COc1ccc(S(=O)(=O)NCCc2cn3nc(C)c(C)nc3n2)cc1F	-2	9	61*	-1	+	149*
O=C(O)CNS(=O)(=O)c1ccc2c(c1)Cc1cc(S(=O)(=O)NCC(=O)O)ccc1-2	0	-1	41*	0	-5	-6
C[C@@H]1CN([C@@H](C)CO)C(=O)c2cc(NC(=O)Nc3ccc(C(F)(F)F)cc3)ccc2O[C@@H]1CN(C)C(=O)NC1CCCCC1	nt	nt	nt	1	nt	nt
CCOc1ccc2[nH]c3c(NCCOC)ncnc3c2c1	-1	-1	71*	nt	64*	48*
O=C1NC(=O)c2cc(NC(=O)c3cccc4ccccc34)ccc21	0	-4	10	-2	nt	nt
COc1ccc(NC(=O)CN(C)C(=O)c2cc(-c3ccccc3)nc3ccccc23)cc1	i	-6	1	0	nt	nt
COc1ccc(CN2C[C@H](O)COC[C@H]3O[C@@H](CC(=O)NCc4ccccc4Cl)CC[C@@H]32)cc1	nt	nt	nt	-1	nt	nt
O=C(NC1CCS(=O)(=O)C1)c1ccc(-c2ccc(Br)cc2)o1 (centres undefined)	6	2	42*	5	25	17*
Cc1ccc(NC(=O)Cn2c(/C=C/c3ccccc3)nc3ccccc32)cc1C	0	10	29*	-1	68*	53*
CC(NC(=O)c1ccccc1O)c1ccccc1 (centres undefined)	-11	5	41*	0	156*	122*
SMILES	BH1578 lux ind	GDH-TPI counter-1	FBA Mtb inh	Mtb BioA inh	Mtb FBA inh conf	GDH-TPI counter-2	others
COc1ccc(NC(=O)N(C)C[C@H]2Oc3ccc(NS(=O)(=O)c4cccs4)cc3CC(=O)N([C@H](C)CO)C[C@@H]2C)cc1	nt	nt	nt	-1	nt	nt
CCOC(=O)c1sc(Nc2ccc(F)cc2)nc1C	1	9	5	nt	nt	nt
C[C@@H]1CN([C@H](C)CO)C(=O)c2cccc(NS(=O)(=O)c3ccc(F)cc3)c2O[C@@H]1CN(C)Cc1ccc(C(=O)O)cc1	nt	nt	nt	0	nt	nt
CCCCNC(=O)c1cc2c(-c3ccc(Cl)cc3)nn(C)c2s1	0	2	16	-1	nt	nt
NC(=O)c1nn(-c2ccccc2)nc1NC(=O)CN1CCCC1	0	0	25	0	nt	nt
C[C@H](NC(=O)C[C@@H]1C=C[C@H](NC(=O)C2CC2)[C@H](CO)O1)c1ccccc1	nt	nt	nt	-2	nt	nt
C/C(=N\N=C(/N)SC1CC(=O)N(c2ccc(Br)cc2)C1=O)c1cccs1 (centres undefined)	-7	23	-3	3	nt	nt
COC(=O)c1cc(NC(=O)CC2Oc3ccccc3NC2=O)cc(C(=O)OC)c1 (centres undefined)	-7	3	40*	0	79*	69*
CCCn1c(CCC(=O)O)ccc1-c1ccc(OC)cc1	-7	-1	30*	0	+	+
CCc1c(C)nc2cc(-c3ccc(OC)cc3)[nH]n2c1=O	0	11	35*	-1	+	+
CCOC(=O)c1c(C)[nH]c(C(=O)N/N=C/c2cccc(OC)c2)c1C	0	19	1	nt	nt	nt
Cc1ccc(-c2nc3ccc(C)cn3c2CC(=O)N(C)C)cc1	0	1	52*	0	56*	47*
OCCCNc1ncnc2oc(-c3ccccc3)c(-c3ccccc3)c12	0	11	89*	0	98*	79*
CCCC(=O)Nc1ccc2c(c1)OC[C@@H](C)N(Cc1ccccn1)C[C@@H](C)[C@@H](OC)CN(C)C2=O	nt	nt	nt	-2	nt	nt
COC(=O)C[C@@H]1CC[C@H]2[C@H](COc3ccc(NS(C)(=O)=O)cc3C(=O)N2C)O1	nt	nt	nt	-3	nt	nt
N#Cc1c(-c2ccc(F)cc2)c2c([nH]c1=O)-c1ccccc1OC2	0	-8	105*	0	+	+
COc1cccc(S(=O)(=O)N[C@H]2C=C[C@@H](CC(=O)NCc3ccc(Cl)cc3)O[C@@H]2CO)c1	nt	nt	nt	-2	nt	nt
COc1cc2cncc(Cc3ccccc3)c2cc1O	-8	15	58*	2	85*	78*
COCC(=O)N1C[C@@H](C)[C@H](OC)CN(C)C(=O)c2ccc(NC(=O)NC(C)C)cc2OC[C@H]1C	nt	nt	nt	-3	nt	nt
